Screens as filed in PubChem BioAssay.
Sfp inh: qHTS Assay for Inhibitors of Bacillus subtilis Sfp phosphopantetheinyl transferase (PPTase); AID 1490, 2009; 4'-phosphopantetheinyl transferase ffp (Bacillus subtilis), Q9F4F7; 3.5% of 310,000 active; Potency, µM, without a hit: largest response in the series, negative = inhibition, actives largely listed as inhibitors; Biochemical Sfp PPTase activity, qHTS;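 also: the enzyme is Sfp with the accession as filed and its product quenches rhodamine fluorescence; 0% = enzyme reaction without inhibitor and -100% = no enzyme wells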
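Step 1, compound plus 15 nM Sfp-PPTase, 15 min, room temperature. Step 2, add rhodamine-CoA (5 uM) and BHQ-2-YbbR (12.5 uM). Step 3, read 525/598 nm fluorescence at 0 and 30 min.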
HP1b binding inh: HTS for Inhibitors of HP1-beta Chromodomain Interactions with Methylated Histone Tails | Potency, µM (highest dose often 114 µM), for inactives: at the highest dose activity change, negative = inhibition, usual class: inhibitors | AID 540317, 2011 | 0.56% of 390,000 active | AlphaScreen HP1-beta / biotin-H3K9me3 peptide binding | Chromobox protein homolog 1 (Homo sapiens), P83916; also: nearly all actives have a fitted effect of over 70% in size
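AlphaScreen: HP1-beta (50 nM) preformed 30 min with biotin-H3(1-18)K9me3 peptide (50 nM) in PBS pH 7.4, 0.01% Tween-20. Compound added for 30 min at RT, then streptavidin donor/nickel chelate acceptor beads (10 ug/mL) for 30 min.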
BAZ2B inh: qHTS Assay for Inhibitors of BAZ2B; Bromodomain adjacent to zinc finger domain protein 2B (Homo sapiens), Q9UIF8; AlphaScreen BAZ2B-H3K14Ac peptide displacement; Potency, µM (top dose mostly 114 µM), for inactives: top-dose activity change, negative = inhibition, actives largely listed as inhibitors; 4.4% of 360,000 active; also: % is scaled to controls: 0 for no effect and ±100 for the full control effect; nearly all actives have a fitted effect of over 60% in size
Target sequence (Q9UIF8 whole entry, looked up, the tested form may be a part): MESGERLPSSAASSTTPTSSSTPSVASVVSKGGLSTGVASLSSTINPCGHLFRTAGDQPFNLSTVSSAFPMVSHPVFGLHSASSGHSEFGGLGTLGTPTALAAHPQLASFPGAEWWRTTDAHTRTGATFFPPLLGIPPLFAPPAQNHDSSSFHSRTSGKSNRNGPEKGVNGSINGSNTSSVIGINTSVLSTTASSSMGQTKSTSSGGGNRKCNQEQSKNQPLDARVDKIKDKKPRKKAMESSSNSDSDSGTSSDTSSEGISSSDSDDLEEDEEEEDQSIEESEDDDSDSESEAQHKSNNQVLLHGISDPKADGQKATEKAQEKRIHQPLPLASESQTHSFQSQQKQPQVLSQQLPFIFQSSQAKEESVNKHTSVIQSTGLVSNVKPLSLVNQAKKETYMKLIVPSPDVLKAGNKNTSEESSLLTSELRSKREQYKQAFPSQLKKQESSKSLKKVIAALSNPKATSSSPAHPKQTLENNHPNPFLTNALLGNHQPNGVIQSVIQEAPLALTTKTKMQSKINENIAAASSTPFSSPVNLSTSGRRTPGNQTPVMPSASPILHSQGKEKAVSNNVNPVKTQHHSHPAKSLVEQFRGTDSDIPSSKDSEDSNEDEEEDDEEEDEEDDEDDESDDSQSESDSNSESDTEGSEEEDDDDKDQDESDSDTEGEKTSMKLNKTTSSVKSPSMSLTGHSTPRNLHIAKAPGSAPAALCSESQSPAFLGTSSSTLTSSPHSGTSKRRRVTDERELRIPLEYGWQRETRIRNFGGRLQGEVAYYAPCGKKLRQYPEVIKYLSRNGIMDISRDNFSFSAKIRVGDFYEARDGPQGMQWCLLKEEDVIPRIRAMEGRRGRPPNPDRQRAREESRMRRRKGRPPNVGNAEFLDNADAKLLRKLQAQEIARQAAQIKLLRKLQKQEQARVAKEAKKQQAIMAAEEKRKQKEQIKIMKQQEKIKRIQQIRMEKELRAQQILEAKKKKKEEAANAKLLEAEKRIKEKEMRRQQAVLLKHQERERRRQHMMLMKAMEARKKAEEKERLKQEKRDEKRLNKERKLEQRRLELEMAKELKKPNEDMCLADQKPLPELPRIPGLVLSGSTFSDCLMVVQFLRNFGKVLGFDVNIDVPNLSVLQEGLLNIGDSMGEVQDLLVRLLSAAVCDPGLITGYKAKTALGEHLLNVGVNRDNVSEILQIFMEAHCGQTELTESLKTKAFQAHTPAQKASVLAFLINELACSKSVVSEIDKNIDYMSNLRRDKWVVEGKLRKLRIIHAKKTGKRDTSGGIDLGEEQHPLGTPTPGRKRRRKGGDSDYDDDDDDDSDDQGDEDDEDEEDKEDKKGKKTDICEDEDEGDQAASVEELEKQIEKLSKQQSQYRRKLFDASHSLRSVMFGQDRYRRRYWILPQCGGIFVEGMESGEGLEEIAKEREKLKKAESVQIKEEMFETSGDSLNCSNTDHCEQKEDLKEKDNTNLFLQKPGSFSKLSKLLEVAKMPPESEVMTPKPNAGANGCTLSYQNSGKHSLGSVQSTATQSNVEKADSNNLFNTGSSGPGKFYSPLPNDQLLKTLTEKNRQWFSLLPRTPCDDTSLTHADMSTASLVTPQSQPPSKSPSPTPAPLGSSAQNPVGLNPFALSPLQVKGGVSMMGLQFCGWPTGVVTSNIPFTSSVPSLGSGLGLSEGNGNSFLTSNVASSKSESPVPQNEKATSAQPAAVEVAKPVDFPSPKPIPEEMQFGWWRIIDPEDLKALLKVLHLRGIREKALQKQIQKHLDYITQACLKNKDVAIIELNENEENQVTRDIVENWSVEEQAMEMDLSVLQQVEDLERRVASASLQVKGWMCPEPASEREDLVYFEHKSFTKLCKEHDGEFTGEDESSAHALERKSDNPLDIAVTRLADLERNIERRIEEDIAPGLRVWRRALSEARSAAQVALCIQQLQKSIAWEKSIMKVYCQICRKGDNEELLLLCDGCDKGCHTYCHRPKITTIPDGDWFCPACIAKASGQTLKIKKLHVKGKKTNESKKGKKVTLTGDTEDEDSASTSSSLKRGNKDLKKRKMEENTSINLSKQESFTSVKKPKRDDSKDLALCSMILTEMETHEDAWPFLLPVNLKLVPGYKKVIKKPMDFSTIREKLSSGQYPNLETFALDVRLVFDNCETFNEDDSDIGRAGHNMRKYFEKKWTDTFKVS
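In this displacement format the biotinylated H3(5-23) peptide acetylated at Lys14 serves as ligand at 50 nM, with BAZ2B at 50 nM in PBS pH 7.4 containing 0.01% Tween-20. Donor and acceptor beads are 10 ug/mL final.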
JMJD2A Tudor inh: qHTS Assay for Inhibitors of JMJD2A-Tudor Domain. Lysine-specific demethylase 4A (Homo sapiens), O75164. AlphaScreen JMJD2A-Tudor / H3K4me3 peptide binding. Potency, µM (top dose mostly 114 µM), without a hit: top-dose activity change, negative = inhibition, actives largely listed as inhibitors. 4.4% of 390,000 active. AID 504339, 2011; also: % is scaled to controls: 0 for no effect and ±100 for the full control effect; nearly all actives have a fitted effect of over 50% in size
PLK1 PBD inh: qHTS for Inhibitors of PLK1-PDB (polo-like kinase 1 - polo-box domain): Primary Screen | Plk1 PBD binding of FITC phosphopeptide, fluorescence polarization | Serine/threonine-protein kinase PLK1 (Homo sapiens), P53350 | 2.8% of 360,000 active | Potency, µM, for inactives: max response, negative = inhibition, usual class: inhibitors; also: series mostly up to about 57 µM; % is scaled to controls: 0 for no effect and ±100 for the full control effect; nearly all actives have a fitted effect of over 65% in size
G9a inh: qHTS Assay for Inhibitors of Histone Lysine Methyltransferase G9a | Histone-lysine N-methyltransferase EHMT2 (Homo sapiens), Q96KQ7 | G9a H3K9 monomethylation, AlphaScreen, 2 h | Potency, µM (titrated, usually from 102 µM), inactives show top-dose activity, negative = inhibition, usual class: inhibitors | 8.8% of 350,000 active | AID 504332, 2011; also: % is scaled to controls: 0 for no effect and ±100 for the full control effect; nearly all actives have a fitted effect of over 75% in size
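G9a (20 nM) was preincubated 15 min with compound, then reacted 2 h at room temperature with 500 nM biotin-H3K9 peptide and 20 µM SAM. Monomethyl-H3K9 detected by AlphaScreen using anti-H3K9me1 antibody.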
* = called active by the depositor; ? = inconclusive; . = no result given; ! = not confirmed by another sample; [ ] = dose if it differs, or a comment. Only some compounds are listed: those with a hit (about 12% of all), similar ones and a draw of the others. Calls follow the shape of the dose curve; as a rule, active = well fitted curve in the direction sought with a large enough effect; inconclusive = small, poorly fitted or top-dose-only effect, or another doubt; inactive = no such curve, though single readings can be large; an effect the other way counts as inactive or inconclusive. Potency is read from the fitted curve at half-maximal effect.

SMILES	Sfp inh	HP1b binding inh	BAZ2B inh	JMJD2A Tudor inh	PLK1 PBD inh	G9a inh
Cc1cc(=O)c(C(=O)O)nn1-c1ccccc1Cl	-3.0%	15.2%	-1.5%	-3.2%	1.8%	-20.1%
CCOc1nc(OCC)c2[nH]c(C(=O)O)c(Br)c2n1	.	-7.1%	.	25.1µM*	-6.3%	.
COC(=O)c1c(NS(=O)(=O)Cc2ccccc2)sc2c1CCCC2	-6.5%	-3.7%	?	-20.4%	?	?
O=C(/C(N=Nc1cccc([N+](=O)[O-])c1)=C(/O)c1ccc(Br)cc1)C(F)(F)F	12.3%	.	25.1µM*	.	.	39.8µM*
CN1OC[C@@H]2CN(Cc3ccc(Cl)cc3)[C@H](c3ccc(-n4ccnc4)cc3)C[C@@H]21	.	.	.	.	-8.8%	.
Cc1cc(C)cc(NC(=S)/C(=C(\[O-])c2ccc(Cl)cc2Cl)[n+]2ccccc2)c1	10.6%	-8.0%	?	0.7%[11.4 µM]	29.9µM*	?
COc1ccc(-n2c(CNC(=O)c3cc(OC)c(OC)c(OC)c3)n[nH]c2=S)cc1	-12.7%	32.0%	?	7.08µM*	-7.8%	8.91µM*
O=C(Nc1ccc(Cl)cc1)OCCn1nnnc1C(c1ccccc1)N1CCOCC1 (stereo unspecified)	-4.2%	47.5%	15.0%	-8.3%	-6.5%	11.6%[12.7 µM]
CC(C)S(=O)(=O)c1cnc(-c2ccccn2)nc1N	14.1%	17.3%	56.2µM*	50.1µM*	-7.0%	-5.0%
CC(=O)Nc1ccc(N=NC2C(=O)N(C(N)=S)N=C2C)cc1 (stereo unspecified)	?	17.5%	-16.5%	-21.6%	?	79.4µM*
COc1cccc(C2=CC(c3ccccc3O)NC(C)(C)N2)c1 (stereo unspecified)	.	4.4%[57 µM]	.	-14.6%[57.1 µM]	.	.
COCCNC(=S)Nc1ccc([N+](=O)[O-])cc1C	56.2µM*	31.3%	-12.9%	-6.2%	0.9%	.
Cc1ccc(NC(=O)C2CCN(S(=O)(=O)c3cccc4nonc34)CC2)c(Cl)c1	.	10.6%	-9.2%	-15.0%	.	-33.6%[59 µM]
CC(C)Sc1nc(N)c2c3c(sc2n1)CN(C)CC3	4.5%	31.6%	5.8%	-16.8%	26.7µM*	3.16µM*
O=C(NCCNC[C@@H](O)COc1ccc(O)cc1)N1CCOCC1	-32.0%	.	.	.	.	27.6%[21.5 µM]
NC(=O)c1ccc(NC(=O)COC(=O)CCN2C(=O)c3ccccc3C2=O)cc1	.	17.9%	.	-8.3%	2.8%	.
CCCS(=O)(=O)N1CCN(S(=O)(=O)c2ccc(F)cc2)CC1	5.8%	32.8%	12.5%	-7.6%	0.5%	10.3%[59 µM]
O=C(Nc1nnc(CCN2CCOCC2)s1)c1ccccc1	?	-3.3%	7.2%	2.1%	?	44.7µM*
CCC(=O)Nc1ccc(OCc2nc3ccccc3s2)cc1	44.7µM*	-26.2%	.	-30.8%	16.8µM*	10µM*
N#Cc1cccc(NC(=O)N2CCC3(CC2)CCN(C(=O)c2cccc(F)c2)CC3)c1	14.0%	.	.	.	.	2.0%[12.7 µM]
CN1C(=O)C(N=Nc2ccccc2C(=O)O)N(C)C1=S (stereo unspecified)	-9.8%	-36.5%	?	-7.5%[11.4 µM]	?	1.78µM*
CCOc1ccc(-c2cc(N)n(S(=O)(=O)c3cccc4nsnc34)n2)cc1	3.4%	-11.8%	?	?	-4.1%	22.4µM*
Cc1ccc(S(=O)(=O)c2nc(-c3ccco3)oc2SCc2ccc(F)cc2)cc1	.	17.9%	-13.1%	-8.9%	.	?
COc1cccc(NC(=S)/C(=C(\[O-])c2cc(C)n(-c3ccccc3F)c2C)[n+]2ccc(N(C)C)cc2)c1	-16.2%	-18.0%	39.8µM*	25.1µM*	-24.4%	35.5µM*
O=C1/C(=C/c2ccccn2)SC(=S)N1N1CCOCC1	?	17.2%	?	-8.1%[57.1 µM]	-8.8%	56.2µM*
SMILES	Sfp inh	HP1b binding inh	BAZ2B inh	JMJD2A Tudor inh	PLK1 PBD inh	G9a inh
COc1ccc(CNc2cc(C)nc3ccc(OC)cc23)cc1	-27.5%	2.8%	-37.8%	-26.4%	-0.4%	35.5µM*
Cc1ccc(CNC(=O)c2sc3nc4n(c(=O)c3c2C)CCCCC4)cc1	.	48.3%	-33.4%	-13.8%	.	?
O=C(O)[C@H](Cc1ccccc1)N1Cc2ccccc2C1=O	14.5%	14.1%	?	-10.4%	-3.0%	79.4µM*
CCOc1ccc(NC(=O)Cn2nnc(-c3ccccc3NC(=O)c3cccs3)n2)cc1	?	-5.2%	-27.6%	56.2µM*	?	-13.7%
O=C(NNC(=O)c1ccco1)c1ccccc1	25.0%	46.6%	-2.2%	-8.2%	-3.7%	0.0%[59 µM]
COC1=CC(=O)C(O)=C/C1=C\C=C\c1ccccc1	11.2µM*	.	.	.	.	.
O=C1C2C3C=CC(C3)C2C(=O)N1CCN1CCN(Cc2ccc([N+](=O)[O-])cc2)CC1 (stereo unspecified)	4.9%	21.1%	-13.0%	?	21.2µM*	-4.2%
O=C(O)CP(=O)(O)O	-1.6%	14.7%	?	?	-8.0%	12.6µM*!
Cc1ccc(C(c2nnnn2Cc2cccs2)N2CCN(C(=O)c3ccco3)CC2)cc1 (stereo unspecified)	-23.3%	22.1%	?	?	-26.6%	39.8µM*
C/C(CCN1CCc2nc(-c3ccccc3)c(-c3ccccc3)cc2C1)=N\O[C@@H](C)CN1CCCc2nc(C)c(C)cc21	-2.2%	.	.	.	.	.
Cc1ccc(-c2nn3c(-c4ccccc4C)nnc3c3ccccc23)cc1	.	37.4%	3.6%	2.4%	.	-2.8%[59 µM]
Nc1c(C(=O)c2ccccc2)sc(Nc2ccc(Cl)c(Cl)c2)c1C(=O)Nc1ccccc1	.	?	25.1µM*	44.7µM*	.	12.6µM*
COc1ccc(C(=O)Nc2ccc(S(=O)(=O)N3CCc4ccccc43)cc2)cc1	.	14.3%	.	-24.3%	-7.6%	.
COc1cccc(Nc2nc(-c3sc(NC(=O)c4ccco4)nc3C)cs2)c1	-13.3%	-31.8%	?	?	?	39.8µM*
CC1OC(Oc2c(-c3cc(O)c(O)c(O)c3)oc3cc(O)cc(O)c3c2=O)C(O)C(O)C1O (stereo unspecified)	7.94µM*	-22.5%	-23.6%	?	?	39.8µM*
COc1ccc(NC(=O)Nc2c(C)n(C)n(-c3ccccc3)c2=O)cc1OC	11.1%	14.1%	-12.8%	-8.3%	-3.5%	3.1%
Clc1ccccc1-c1nccc(-n2ccnc2)n1	-27.3%	.	.	.	.	.
Cc1ccc(NC(=O)c2cc(C(=O)Nc3ccc(C)cc3)n(C)n2)cc1	.	24.7%	.	-17.6%	-0.5%	.
CC1(C)CC(=O)C=C(OC(=O)c2ccc(Cl)cc2)C1	13.0%	79.9%	2.9%	-6.5%	11.9µM*	-35.3%[12.7 µM]
